Experimental findings from PubChem BioAssay (NCI) are described below.

This is part of a sample that, as a whole, favours compounds with a hit. Of some 83,000 tested, about 20% had one in any assay.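 Single-dose data. Exposure time 48 hours. Values below 10 considered active.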 A number with no mark means an inactive call. Active and inactive are the calls of the source.

Common to all, as to experiment: NCI-60 one-dose screen, 48 h (100 = growth as untreated, 0 = no growth, -100 = all killed)
One assay concerns SK-MEL-2 melanoma. Conditions: 10 µM.
For the next assay, the system named is EKVX NSCLC. The conditions noted are these: 10 µM.
Another assay relates to SN12C renal. Conditions: 10 µM.
A further assay relates to UO-31 renal. The conditions noted are these: 10 µM.
The test system of another assay is TK-10 renal. Conditions: 10 µM unless noted.
The subject of the next assay is ACHN renal. The conditions noted are these: 10 µM.
For another assay, the system named is CAKI-1 renal. Conditions: 10 µM.
A further assay relates to A498 renal. The conditions noted are these: 10 µM.
The next assay has as its system CCRF-CEM leukemia. Conditions: 10 µM.
Another assay deals with MOLT-4 leukemia. The conditions noted are these: 10 µM.

Regarding `C=CCOC(=O)C(=O)OCC=C`, the growth with SK-MEL-2 melanoma was 97.1%; in the assay with EKVX NSCLC, 132%; in the assay on SN12C renal it was 101%; in the assay with UO-31 renal, 108%; with TK-10 renal, 95.1%; in the assay with ACHN renal it was 100%. Further, the growth with CAKI-1 renal was 136%; in the assay with A498 renal, 119%; in the assay on CCRF-CEM leukemia, 90.7%; in the assay with MOLT-4 leukemia, 104%.

With `CC(=O)Nc1cccc(Cl)c1C`, the growth in the assay with SK-MEL-2 melanoma was 100%; in the assay with EKVX NSCLC it was 101%; in the assay with SN12C renal it was 99.7%; in the assay on UO-31 renal it was 85.3%; in the assay with TK-10 renal, 95.5%; with ACHN renal it was 106%. The results for the growth in the assay on CAKI-1 renal and in the assay with A498 renal were 97.7% and 93.3%, respectively.

In the case of `O=C(O)CCCCNC(=O)c1ccccc1`, the growth in the assay on SK-MEL-2 melanoma was 113%; with EKVX NSCLC it was 103%; in the assay on SN12C renal it was 115%; in the assay on UO-31 renal it was 100%; in the assay on TK-10 renal, 101%; with ACHN renal, 115%. Moreover, the growth is 107% in the assay with CAKI-1 renal, 91.4% with A498 renal, 110% in the assay with CCRF-CEM leukemia and 106% in the assay with MOLT-4 leukemia.

With `CN1C(=O)CN2CCc3ccccc3C2c2cc(Cl)ccc21` (stereo unspecified), the growth was 81.7% in the assay with SK-MEL-2 melanoma; 91.5% in the assay with EKVX NSCLC; 85.1% in the assay on SN12C renal; 74.3% in the assay on UO-31 renal; 111% in the assay with TK-10 renal; 93.6% in the assay with ACHN renal. The growth with CAKI-1 renal was 81%; in the assay with A498 renal, 54.5%; in the assay on CCRF-CEM leukemia, 93.6%; in the assay on MOLT-4 leukemia it was 105%.

Consider `O=C(c1ccc(Cl)cc1)c1ccccc1Cl`, for which the growth in the assay with SK-MEL-2 melanoma is 103%; in the assay with EKVX NSCLC it was 96.9%; in the assay with SN12C renal, 94.7%; in the assay with UO-31 renal it was 72.2%; with TK-10 renal it was 90.9%; in the assay with ACHN renal it was 95%. Also, the growth in the assay on CAKI-1 renal is 88%; with A498 renal, 126%; in the assay with CCRF-CEM leukemia, 90.5%; with MOLT-4 leukemia, 87.1%.

Regarding `CC(C)=NNc1ccc([N+](=O)[O-])cc1[N+](=O)[O-]`, the growth was 113% in the assay on SK-MEL-2 melanoma; 74% in the assay with EKVX NSCLC; 84.4% with SN12C renal; 61.3% in the assay on UO-31 renal; 96.9% in the assay on TK-10 renal; 64.8% with ACHN renal. Besides, the values for the growth with CAKI-1 renal, in the assay on A498 renal and in the assay with CCRF-CEM leukemia were 53.9%, 74.5% and 42.2%, respectively.

For the molecule `O=[N+]([O-])c1cccc(C(F)(F)F)c1`, the growth with SK-MEL-2 melanoma was 116%; in the assay on EKVX NSCLC it was 104%; with SN12C renal, 95.1%; in the assay with UO-31 renal, 96.3%; in the assay with TK-10 renal, 108%; in the assay on ACHN renal, 102%. In addition, the growth in the assay with CAKI-1 renal is 94.3%; in the assay on A498 renal, 98.4%; in the assay on CCRF-CEM leukemia, 96.2%; with MOLT-4 leukemia, 102%.

With `O=C(NC1CCCCC1)OCc1c(COC(=O)NC2CCCCC2)c(-c2ccc(Cl)c(Cl)c2)n2c1CCC2`, the growth in the assay with SK-MEL-2 melanoma was -9.91% (active); in the assay on EKVX NSCLC, 60.5%; in the assay on SN12C renal, 22.3%; in the assay on UO-31 renal it was -13.6% (active); with TK-10 renal, 35.2%; in the assay on ACHN renal, 5.4% (active). Moreover, the results for the growth in the assay with CAKI-1 renal, with A498 renal and in the assay on CCRF-CEM leukemia were 8.84% (active), -67.7% (active) and 32.9%, respectively.

As to `COc1cc2cc(OC(C)=O)c3cc4c(cc3c2c(OC)c1OC)OCO4`, the growth with SK-MEL-2 melanoma is 109%; in the assay with EKVX NSCLC it was 95%; in the assay on SN12C renal it was 101%; in the assay with UO-31 renal, 89%; in the assay with TK-10 renal, 101%; in the assay on ACHN renal it was 101%. For the same molecule, the growth in the assay with CAKI-1 renal is 99%; in the assay with A498 renal it was 92.5%; in the assay with CCRF-CEM leukemia, 2.13% (active); in the assay on MOLT-4 leukemia, 96.6%.

With `O=C(c1ccccc1)C1CCC1`, the growth with SK-MEL-2 melanoma is 96.7%; in the assay with EKVX NSCLC, 105%; with SN12C renal, 89.2%; with UO-31 renal, 76.1%; in the assay on TK-10 renal, 93.4%; in the assay on ACHN renal, 106%. The growth was 98.5% with CAKI-1 renal, 103% in the assay on A498 renal, 88.6% with CCRF-CEM leukemia and 91.3% in the assay on MOLT-4 leukemia.

Take `O=C(Nc1cc(-c2ccccc2)[nH]n1)c1ccc(Cl)cc1`: the growth in the assay on SK-MEL-2 melanoma was 78%; in the assay on EKVX NSCLC it was 101%; with SN12C renal, 84.1%; with UO-31 renal, 59.1%; in the assay with TK-10 renal, 66.6%; in the assay with ACHN renal, 60.8%. The growth in the assay on CAKI-1 renal was 76.3%; in the assay on A498 renal, 78.6%; in the assay on CCRF-CEM leukemia, 62%; with MOLT-4 leukemia, 85.2%.

Regarding `NCC(=O)CCC(=O)O`, the growth with SK-MEL-2 melanoma was 126%; with EKVX NSCLC, 109%; with SN12C renal, 105%; in the assay on UO-31 renal it was 94.6%; with TK-10 renal, 114%; with ACHN renal, 99.2%. The growth in the assay with CAKI-1 renal is 109%; with A498 renal, 110%; with CCRF-CEM leukemia it was 109%; in the assay on MOLT-4 leukemia, 108%.

Regarding `O=C1N(C[P+](c2ccccc2)(c2ccccc2)c2ccccc2)CCCN1C[P+](c1ccccc1)(c1ccccc1)c1ccccc1`, the growth is 122% with SK-MEL-2 melanoma; 97% with EKVX NSCLC; 97.3% with SN12C renal; 87.1% with UO-31 renal; 106% with TK-10 renal; 97.1% in the assay on ACHN renal. In addition, the growth was 89.4% with CAKI-1 renal, 85.5% in the assay with A498 renal, 107% in the assay with CCRF-CEM leukemia and 97.7% with MOLT-4 leukemia.

`COC(=O)c1cccnc1`: the growth in the assay with SK-MEL-2 melanoma was 93.2%; with EKVX NSCLC, 105%; in the assay on SN12C renal it was 93.2%; in the assay on UO-31 renal it was 78.9%; with TK-10 renal, 96.9%; in the assay with ACHN renal, 90.6%. Besides, the growth in the assay on CAKI-1 renal was 94.8%; in the assay with A498 renal, 101%; in the assay on CCRF-CEM leukemia, 96.2%; with MOLT-4 leukemia it was 98.3%.

Regarding `FC(F)(F)c1ccc2c(c1)N(CCCN1CCN(C3CC3)CC1)c1ccccc1S2`, the growth in the assay with SK-MEL-2 melanoma is 90.4%; in the assay on EKVX NSCLC, 86.8%; in the assay with SN12C renal, 47.7%; in the assay with UO-31 renal, 17.6%; in the assay on TK-10 renal it was 80%; in the assay with ACHN renal, 78.1%. The growth was 17.3% in the assay on CAKI-1 renal, 9.76% (active) in the assay with A498 renal, 26.5% in the assay with CCRF-CEM leukemia and 34% in the assay with MOLT-4 leukemia.
